# C8 TRAIL sens – sensitizes caspase-8 expressing cells to TRAIL; 360,000 tested, 1% active; NB7+C8 cells + TRAIL, ATPlite viability luminescence; inhibition (viability loss, TRAIL sensitization), % at 10 µM;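 active = compounds causing at least 50% loss of cell viability in the single-dose screen, relative to plate controls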
# TROY signal inh – blocks TROY-dependent signaling in reporter cells; Q293 LMP1-TROYcd NF-kB luciferase reporter, 4 h; inhibition, % at 10 µM; 360,000 tested, 0.98% active;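 active = compounds whose plate-normalised and pattern-corrected inhibition of the luciferase reporter signal at the single screening dose is 50% or more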
# HIF-2a block – inhibitors of HIF-2a | 786-0 RCC cells HIF-2a reporter, luciferase luminescence, overnight | inhibition, % at 18.8 µM | 360,000 tested, 0.72% active | AID 624352;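 active = inhibition of the luminescence signal of 40% or more relative to plate controls, in a single-dose primary screen at 18.75 µM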
# TWEAK-Fn14 inh – inhibitors of TWEAK-Fn14 interaction signaling; TWEAK-stimulated Fn14 reporter cells, luciferase luminescence, 8 h; inhibition, % at 10 µM; 360,000 tested, 2% active; AID 1159606; in the data active = inhibition above about 50%
# aSyn UTR inh – MLPCN primary screen, SNCA 5' untranslated region; alpha-synuclein 5'UTR reporter, inhibitor activity; inhibition, % (tested at 7.5 µM); 300,000 tested, 0.82% active; AID 1813; in the data active = inhibition above about 60%;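 also: H4 neuroglioblastoma cells stably carrying SNCA 5'UTR luciferase fusion; 0% = DMSO wells and 100% = positive control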
# HSP90 refold inh – HSP90 refolding inhibition in rabbit reticulocyte lysate | inhibition, % at 5.6 µM | luciferase refolding luminescence, 3 h | 290,000 tested, 0.91% active;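 active = inhibition above the screen-wide mean plus 3 SD, computed separately per campaign, cut at about 16% in these data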;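 also: 0% = DMSO wells and 100% = 60 µM geldanamycin wells; inhibitors lower the luminescence because luciferase stays unfolded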
# Starred values were filed as active, the others as inactive; . = no result given. Most compounds without a hit are left out; they make up all but 3.9% or so of the library.
SMILES,C8 TRAIL sens,TROY signal inh,HIF-2a block,TWEAK-Fn14 inh,aSyn UTR inh,HSP90 refold inh
Cc1ccc(S(=O)(=O)N2[C@H](CC(=O)c3ccc(F)cc3)OC[C@@H]2C(C)C)cc1,21,.,-10,.,.,.
CN(C)CCN1CCN(C2CN(Cc3cn(Cc4ccccc4)nn3)S(=O)(=O)C2)CC1 (stereo not drawn),28,-3,12,-8,.,.
Cc1cccc(C)c1N1C(=O)c2ccccc2NC(=O)C1C(=O)Nc1ccc(N2CCOCC2)cc1 (stereo not drawn),-9,.,13,.,.,.
COc1ccc(C(=O)N2CC3(C)CC2CC(C)(C)C3)cc1 (stereo not drawn),-11,66*,6,6,3,3
C=C1CC(Cn2cc(Br)c(=O)[nH]c2=O)(c2ccc(-c3ccccc3)cc2)OC1=O (stereo not drawn),94*,49,94*,83*,.,.
CCOC(=O)c1cnc2ccc(OCC)cc2c1NCc1ccccc1OC,45,54*,-40,72*,33,2
COc1ccccc1C(=O)Nc1ccc(N2CCCCC2)cc1,58*,-72,-202,-12,-66,7
Cc1cc(F)ccc1S(=O)(=O)Nc1ccccc1C(=O)Nc1ncn[nH]1,14,18,16,18,20,3
COc1ccccc1N(C)c1cc2c(c3c1ccn3C)C1CCC2O1 (stereo not drawn),0,13,16,6,.,.
NSc1nc(N)c2nc(-c3ccccc3)c(-c3ccccc3)nc2n1,-3,14,20,30,24,-2
C=CCN(c1ccccc1OC)S(=O)(=O)c1cccc(C(=O)OCC(=O)c2c[nH]c3ccccc23)c1,6,17,7,85*,-12,-1
COc1cccc(C(c2nnnn2C(C)(C)C)N2CCN(C/C=C/c3ccccc3)CC2)c1OC (stereo not drawn),-10,4,1,-10,.,.
O=[N+]([O-])c1ccc2nc(-c3ccc(OC(F)F)cc3)cn2c1,27,-30,-220,31,-32,17*
Cc1nn(-c2ccccc2)c2[nH]c(=O)c(CNc3ccc4c(c3)OCCO4)cc12,-18,66*,-52,58*,18,7
CN1C(=O)C2(Oc3ccccc3C3CC(c4ccccc4)=NN32)c2ccccc21 (stereo not drawn),2,-43,-172,81*,-164,4
COc1cc(-c2noc(C)c2/C=C/c2cccc([N+](=O)[O-])c2)cc(OC)c1OC,20,23,10,11,69*,4
c1ccc(CCc2nn3c(-c4ccncc4)nnc3s2)cc1,12,29,-8,74*,31,-5
CCc1ccc(NC(=O)c2ccc3c(=O)n4c(nc3c2)CCCCC4)cc1,0,14,-154,-1,-13,1
COC(=O)[C@]12CCCCC=C1N(Cc1ccccc1)C(=O)[C@H](CC(=O)N1CCSCC1)C2,-13,-5,16,9,.,.
CC1(c2nnnn2Cc2ccccc2)CCC(=O)N1Cc1ccco1 (stereo not drawn),-3,2,12,4,.,.
NC1=NC2=C(CCCC2)C2(CCCCC2)S1,3,-1,19,5,77*,3
O=C(N/N=C/c1cc(Br)ccc1O)C(c1ccncc1)N1CCOCC1 (stereo not drawn),53*,26,9,-8,24,-4
O=C(CCCn1cnc([N+](=O)[O-])n1)Nc1cccc(Cl)c1Cl,14,-6,14,14,-6,-6
O=C(Nc1ccc(S(=O)(=O)NC2=NCCCCC2)cc1)c1cccc(OC(F)F)c1,5,12,16,11,.,.
CCOc1ccccc1OCC(=O)N/N=C(\C)Cc1ccc(OC)cc1,11,20,14,17,87*,-1
SMILES,C8 TRAIL sens,TROY signal inh,HIF-2a block,TWEAK-Fn14 inh,aSyn UTR inh,HSP90 refold inh
CCOC(=O)C(C)Oc1cccc2c(=O)n(CC(=O)NCc3ccco3)ccc12 (stereo not drawn),11,-1,6,1,73*,-1
Cc1ccc2c(COC(=O)c3ccccc3F)cc(=O)oc2c1,6,24,-154,63*,-39,-3
O=C1OC(Nc2nc(-c3ccc(F)cc3)cs2)c2ccccc21 (stereo not drawn),16,-9,-69,59*,-1,-1
C/C=C1\NC(=O)[C@H](C)NC(=O)[C@@H](NC(=O)[C@H](Cc2ccc(O)cc2)NC(=O)[C@@H](NC(=O)/C(C)=C/C)C(C)C)[C@@H](C)OC(=O)[C@H](CC(C)C)NC(=O)[C@@H](CCC(=O)O)NC1=O,4,-11,8,0,.,.
CN1CCN(C(=O)C[C@H]2CC[C@H]3[C@@H](COC[C@@H](O)CN3C(=O)C3CCCC3)O2)CC1,-6,.,0,.,.,.
CN1CCN(Cc2c(O)ccc3occ(C(=O)c4ccccc4)c23)CC1,-9,4,9,8,10,2
C/C=C/c1cccc(-c2nc(C(=O)N3CCOCC3)cc3c2[C@H](CCO)N(C(=O)NC(C)C)C3)c1,-8,-2,7,-14,.,.
Cc1cccc2c1Sc1ccc(Cl)cc1CC2N1CCNCC1 (stereo not drawn),.,.,.,.,104*,.
O=C(CCN1CCN(c2ccccc2)CC1)N/N=C/c1ccccc1O,26,8,4,-9,71*,0
Cc1csc2nc(CNC(=O)c3cccc(C(F)(F)F)c3)cn12,-7,.,9,97*,8,2
O=C(Nc1ccc(Cl)c(S(=O)(=O)N2CCCC2)c1)c1cc(=O)[nH]c2ccccc12,1,-9,7,13,.,.
Cc1csc(CNc2ncnc3ccc(-c4cccnc4)cc23)c1,-4,29,24,21,.,.
COc1ccc(C(=O)Nc2nc3cc4c(cc3s2)OCO4)c(OC)c1,51*,-38,-308,-31,-98,-2
COCCn1c(C)cc(C(=O)COC(=O)Cc2n[nH]c(=O)c3ccccc23)c1C,4,-23,-145,-21,.,.
O=C(/C=C/c1ccccc1)NCCc1c[nH]c2ccccc12,-17,-26,-54,-7,-111,.
COc1ccc(CC2C(=O)NC(C)C(=O)N(C)C3Cc4ccc(cc4)Oc4cc(ccc4O)CC(C(=O)NC(C)C(=O)NC(C)C(=O)N2C)N(C)C3=O)cc1 (stereo not drawn),66*,84*,82*,101*,.,.
O=C(NCCN1CCOCC1)c1cc(-c2cccc(Cl)c2)on1,-2,-14,-67,4,2,-2
COc1ccc2oc(C(=O)Nc3nnc(C)s3)c(C)c2c1,70*,12,-197,68*,.,.
O=C1/C(=C\c2cc(Cl)c(O)c(Cl)c2)SC(=S)N1Cc1ccccc1,36,70*,-26,61*,21,-1
COC(=O)C[C@@H]1C=C[C@@H](NS(=O)(=O)c2ccccc2OC)[C@@H](CO)O1,-3,.,8,.,.,.
